About 410 (1.5%) of roughly 28,000 compounds were called active. Cut-off read from the data, not from the text of the source: active = activation above about 52%; inconclusive = no clear call, values can overlap the other calls; inactive = below that. Many of the other results were omitted from the sample, so actives are more common in it than they were.

76 compounds from PubChem BioAssay AID624151 (Broad Institute, 2012) can be followed below.

The nature of the test: mutant p53 pathway re-activators, primary screen, cell-based, SW480, luciferase, single point, HTS (AID 624151). Conditions: SW480 PUMA-promoter luciferase, p53 mutant reactivation; at 9.98 µM; hits give high values.
For the compound `Cc1ccc2oc(C(=O)Nc3nnc(SCc4ccccc4)s3)c(C)c2c1`, the activation was 17.4% (inactive).
The result for `COc1ccccc1NC(=O)N(C)C[C@@H]1Oc2ncc(Br)cc2C(=O)N([C@@H](C)CO)C[C@@H]1C` reads 3.31% (inactive); that for `Cc1cc(C)c2oc(-c3cccc(NC(=O)COc4ccc(Br)cc4)c3C)nc2c1`, -29.6% (inactive).
For the compound `Cc1cc(=O)oc2cc(OC(C)C(=O)Nc3ccc(N4CCOCC4)cc3)ccc12` (stereo unspecified), the activation is 7.05% (inactive).
The result for `COC(=O)c1cc(OC)c(OC)cc1NC(=O)COc1ccccc1Cl` reads 10.4% (inactive).
The figure for `Cc1ccc(S(=O)(=O)Nc2ccc3c(c2)C(=O)N([C@H](C)CO)C[C@@H](C)[C@H](CN(C)S(=O)(=O)c2ccc(C)cc2)OCCCC[C@@H](C)O3)cc1` is -37.2% (inactive); for `C[C@@H]1CN([C@@H](C)CO)C(=O)c2cc(/C=C/c3ccccc3)cnc2O[C@H]1CN(C)C(=O)Nc1ccc(C(F)(F)F)cc1` it is -18.8% (inactive).
In the case of `O=C(Nc1ccc(-c2nc3ccccc3o2)c(O)c1)c1ncn[nH]1`, the activation was -35% (inactive).
Turning to `COc1ccccc1-c1cnc2c(c1)C(=O)N([C@H](C)CO)C[C@H](C)[C@@H](CN(C)CC1CCOCC1)O2`, the activation was 5.27% (inactive).
The figure for `CCc1ccccc1NC(=O)Cn1cnc2scc(-c3ccc(OC)cc3)c2c1=O` is -10.3% (inactive); for `COc1cc(Cl)c(C)cc1NC(=O)CN(C)S(=O)(=O)c1ccc2ccccc2c1` it is 14.5% (inactive); for `O=C(C[C@H]1C[C@@H]2c3cc(NS(=O)(=O)c4ccc(F)cc4)ccc3O[C@@H]2[C@@H](CO)O1)NCc1cccc(F)c1` it is -7.78% (inactive).
The result for `CS(=O)(=O)N(CC(=O)Nc1ccc(Br)cc1)c1cc(Cl)c(Cl)cc1Cl` reads -23.8% (inactive).
The result for `CCCN(C)C[C@H]1Oc2ncc(C#CCOC)cc2C(=O)N([C@@H](C)CO)C[C@H]1C` reads 6.77% (inactive).
`CCc1cc(C(=O)OC)c(NC(=S)Nc2ccc(OC)cc2[N+](=O)[O-])s1`: the activation is 62.7% (active).
The result for `CCCNC(=O)N(C)C[C@@H]1Oc2ncc(-c3cccc(C#N)c3)cc2C(=O)N([C@@H](C)CO)C[C@H]1C` reads 0.271% (inactive); that for `CC(C(=O)Nc1nccs1)C1SC(=O)NC1=O` (stereo unspecified), 1.73% (inactive); that for `O=C(O)CCSc1nnc2c(n1)[nH]c1ccccc12`, -2.83% (inactive).
As for `Cn1nnc(NC(=O)COc2ccc(Cl)cc2Cl)n1`, the activation is 70.8% (active).
The result for `COc1ccc(OC)c(NC(=O)CSc2n[nH]c(-c3ccncc3)n2)c1` reads -8.93% (inactive); that for `Cc1ccc(S(=O)(=O)N(C)C[C@@H]2Oc3c(NC(=O)C4CC4)cccc3C(=O)N([C@H](C)CO)C[C@@H]2C)cc1`, -8.13% (inactive).
The figure for `COc1c(O)cc2oc(-c3ccc(O)c(O)c3)cc(=O)c2c1O` is 89.5% (active); for `C[C@@H]1CN([C@@H](C)CO)C(=O)c2cc(C#CC(C)(C)O)cnc2O[C@H]1CN(C)Cc1cccc(F)c1` it is -7.7% (inactive); for `C[C@H]1CN([C@@H](C)CO)C(=O)c2cc(-c3ccc(C#N)cc3)cnc2O[C@@H]1CN(C)Cc1ccncc1` it is -0.372% (inactive).
The figure for `C[C@H]1CN([C@@H](C)CO)C(=O)c2cc(-c3cccc(C(=O)N(C)C)c3)cnc2O[C@H]1CN(C)S(=O)(=O)c1ccccc1` is 10.1% (inactive); for `CCn1c2ccccc2c2cc(NS(=O)(=O)c3ccccc3[N+](=O)[O-])ccc21` it is -0.615% (inactive).
With `CN(C)c1ccc(NC(=O)CSc2nc3c(c(C(F)(F)F)c2C#N)CCCCCC3)cc1`, the activation was -6.67% (inactive).
The figure for `CNC[C@H]1Oc2ncc(-c3ccccc3C)cc2C(=O)N([C@@H](C)CO)C[C@@H]1C` is 6.16% (inactive).
The figure for `C[C@H]1CN([C@@H](C)CO)C(=O)c2cc(C#CCN(C)C)cnc2O[C@H]1CN(C)C(=O)Cc1ccccc1` is -0.24% (inactive).
For `CCCNC(=O)N(C)C[C@H]1Oc2cc(C#CC(C)(C)O)ccc2S(=O)(=O)N([C@H](C)CO)C[C@@H]1C`, the activation was 14.1% (inactive).
The result for `Cc1ccnc(NC(c2cccc([N+](=O)[O-])c2)c2ccc3ccc(C)nc3c2O)c1` (stereo unspecified) reads -13.9% (inactive); that for `Cc1cc(C)cc(OCC(=O)Nc2cccc(-c3nnc(-c4ccccc4)o3)c2)c1`, 90.4% (active); that for `C/C=C/c1cnc2c(c1)C(=O)N([C@@H](C)CO)C[C@H](C)[C@@H](CN(C)C(=O)C1CC1)O2`, -5.73% (inactive).
The figure for `Cc1cc(C)c2oc(-c3ccc(C)c(NC(=O)COc4ccccc4C)c3)nc2c1` is -4.75% (inactive); for `CCn1c(SCC(=O)Nc2ccc3c(c2)OCCO3)nnc1-c1ccncc1` it is -4.36% (inactive).
The result for `O=C(CC(C(=O)O)N1CCNCC1)Nc1cccc(Cl)c1` (stereo unspecified) reads 13.8% (inactive); that for `COc1ccc(C(=O)CSc2nnc(-c3cccc(C)c3)n2-c2ccccc2)cc1`, -17.1% (inactive).
Regarding `COc1ccc(NC(=O)CSc2nncc3ccccc23)c([N+](=O)[O-])c1`, the activation was 4.65% (inactive).
The figure for `O=C(C[C@@H]1C[C@H]2c3cc(NC(=O)NC4CCCC4)ccc3O[C@H]2[C@H](CO)O1)NCc1cc(F)ccc1F` is -2.6% (inactive).
Regarding `Cc1ccccc1-n1c(C)cc(/C=C2\NC(=O)NC2=O)c1C`, the activation was 22.9% (inactive).
In the case of `C/C=C/c1cnc2c(c1)C(=O)N([C@H](C)CO)C[C@H](C)[C@@H](CN(C)C(=O)c1cccc(F)c1)O2`, the activation was 0.956% (inactive).
For the compound `CC(=O)N1C(=S)NC(=O)/C1=C/c1c(Cl)cccc1Cl`, the activation was -5.19% (inactive).
The result for `COc1ccc(NC(=O)C(C)N2c3cccc4cccc(c34)S2(=O)=O)c(OC)c1` (stereo unspecified) reads -6.27% (inactive); that for `C/C=C/c1ccc2c(c1)O[C@H](CN(C)C(=O)Cc1cccnc1)[C@@H](C)CN([C@H](C)CO)S2(=O)=O`, -5.22% (inactive).
The figure for `CN(c1ccc(C(=O)NCc2ccccn2)cc1)S(C)(=O)=O` is 5.75% (inactive); for `Cc1cccc(NC(=O)CSc2nnc3c4ccccc4nc(-c4ccccc4)n23)c1` it is 13.8% (inactive); for `COc1ccc(NC(=O)COc2cc(C)c(Br)c(C)c2)c([N+](=O)[O-])c1` it is -11.9% (inactive).
The result for `CC(C)CC#Cc1cnc2c(c1)C(=O)N([C@@H](C)CO)C[C@H](C)[C@@H](CN(C)Cc1ccccc1C(=O)O)O2` reads -10.9% (inactive).
Take `C[C@@H]1CN([C@@H](C)CO)S(=O)(=O)c2ccc(C#CCC3CCCC3)cc2O[C@H]1CN(C)Cc1ccc(C(=O)O)cc1`: the activation was -0.35% (inactive).
With `CCCC#Cc1ccc2c(c1)O[C@@H](CN(C)CC1CC1)[C@@H](C)CN([C@H](C)CO)S2(=O)=O`, the activation is 1.22% (inactive).
The figure for `C[C@H](CO)N1C[C@H](C)[C@H](CN(C)C(=O)c2cnccn2)Oc2cc(C3=CCCC3)ccc2S1(=O)=O` is 3.46% (inactive); for `C[C@@H]1CN([C@H](C)CO)S(=O)(=O)c2ccc(-c3cncnc3)cc2O[C@H]1CN(C)C(=O)Cc1ccccc1` it is -1.41% (inactive); for `COc1ccccc1NC(=O)C1=C(C)Nc2nnnn2C1c1ccccc1OCc1ccccc1` (stereo unspecified) it is 11.3% (inactive).
The figure for `CCCC#Cc1cnc2c(c1)C(=O)N([C@H](C)CO)C[C@H](C)[C@@H](CN(C)C(=O)c1cccnc1)O2` is 2.84% (inactive); for `Cc1ccn2c(NC(=O)C(C)(C)Oc3ccc(Cl)cc3)c(-c3ccc(F)cc3)nc2c1` it is -19% (inactive).
With `COc1ccc2c(c1)C(=O)CC(c1ccccc1)O2` (stereo unspecified), the activation was 60.3% (active).
The figure for `C/C=C/c1ccc2c(c1)O[C@H](CN(C)Cc1cccc(F)c1)[C@H](C)CN([C@H](C)CO)S2(=O)=O` is -12.7% (inactive); for `N#Cc1c(NC(=O)CCn2cnc3ccccc3c2=O)sc2c1CCCC2` it is 4.75% (inactive).
As to `Nc1nnc(SCC(=O)Nc2ccc(F)c(Cl)c2)s1`, the activation was -1.2% (inactive).
The result for `CCOC(=O)c1c(NC(=S)Nc2cnccn2)sc2c1CCCCCC2` reads -14.1% (inactive); that for `COc1cc([C@H](Cc2ccccc2)NC(C)=O)oc(=O)c1`, 12.8% (inactive).
The figure for `CCOc1csc2nc(C)cc(C)c12` is 7.54% (inactive); for `COC(=O)c1c(NC(=S)Nc2ccc(OC)cc2[N+](=O)[O-])sc2c1CCC(C)C2` (stereo unspecified) it is 4.27% (inactive); for `Cc1ccc2nc(-c3ccncc3)cc(C(=O)NCc3ccccn3)c2c1` it is -3.82% (inactive).
The result for `N#Cc1cc2c(nc1SCC(=O)Nc1ccccc1C(F)(F)F)CCCCC2` reads 25.5% (inactive); that for `CCc1ccccc1NC(=O)CSc1nnc(N)s1`, 10.1% (inactive).
As for `Cc1[nH]c2ccccc2c1C(=O)CSc1ccc2ccccc2n1`, the activation was -16.4% (inactive).
The figure for `COc1ccccc1-c1cnc2c(c1)C(=O)N([C@@H](C)CO)C[C@@H](C)[C@@H](CN(C)C(=O)c1cccnc1)O2` is 2.65% (inactive); for `CCCN(Cc1cc2cccc(C)c2[nH]c1=O)S(C)(=O)=O` it is -2.56% (inactive); for `CC(=O)OC[C@H]1O[C@@H](Oc2c(-c3ccc(O)c(O)c3)oc3cc(O)cc(O)c3c2=O)[C@H](O)[C@@H](O)[C@@H]1O` it is 7.83% (inactive).
Consider `O=C(COc1ccc([N+](=O)[O-])cc1)Nc1ccc2oc(-c3cccc(F)c3)nc2c1`, for which the activation was 43.6% (inactive).
The figure for `C[C@@H]1CCCCO[C@@H](CN(C)S(=O)(=O)c2cn(C)cn2)[C@H](C)CN([C@H](C)CO)C(=O)c2cc(NC(=O)NC3CCCCC3)ccc2O1` is 17% (inactive); for `C[C@@H]1CN([C@H](C)CO)C(=O)c2c(c3ccccc3n2C)-c2ccccc2CO[C@@H]1CN(C)C(=O)Nc1ccccc1` it is 10.9% (inactive).
`C[C@@H]1CN([C@H](C)CO)C(=O)c2c(c3ccccc3n2C)-c2ccccc2CO[C@H]1CN(C)S(=O)(=O)c1ccccc1F`: the activation was 1.72% (inactive).
The result for `Cc1sc2ncnc(SCC(=O)Nc3ccccc3)c2c1-c1ccccc1` reads -11.3% (inactive); that for `C[C@@H]1CN([C@H](C)CO)C(=O)c2cc(-c3ccc(C#N)cc3)cnc2O[C@@H]1CN(C)CC1CC1`, -0.916% (inactive).
